Screens as filed in PubChem.
HPGD inh: qHTS Assay for Inhibitors of HPGD (15-Hydroxyprostaglandin Dehydrogenase); 15-hydroxyprostaglandin dehydrogenase [NAD(+)] (Homo sapiens), P15428; purified HPGD, NADH fluorescence kinetic, PGE2 substrate; Potency, µM, without a hit: at the top dose activity change, negative = inhibition, usual class: inhibitors; actives 4.3% (n = 150,000); AID 894, 2007; active = well fitted inhibition curve with a large enough effect, not every such curve was filed as active; inconclusive = small, poorly fitted or top-dose-only effect, or another doubt; inactive = no such curve, though single readings can be large or run the other way; also: potency is read from the fitted curve at half-maximal effect
Target sequence (P15428 whole entry, looked up): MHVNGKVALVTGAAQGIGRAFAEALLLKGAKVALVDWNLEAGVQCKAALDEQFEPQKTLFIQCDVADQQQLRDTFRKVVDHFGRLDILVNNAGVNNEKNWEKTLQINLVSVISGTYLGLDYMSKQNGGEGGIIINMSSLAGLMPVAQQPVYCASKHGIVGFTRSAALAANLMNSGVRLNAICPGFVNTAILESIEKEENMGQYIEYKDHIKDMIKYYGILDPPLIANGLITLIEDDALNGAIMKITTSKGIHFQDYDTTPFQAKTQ
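20 nM HPGD preincubated 15 min at room temperature with compound in 50 mM Tris-HCl pH 8, 0.01% Tween 20. Started with 1 mM NAD+ and 30 uM prostaglandin E2; NADH fluorescence (360/450 nm) read 5 times over 30-s intervals, last minus first.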
IMPase Li cell: qHTS Assay for Identifying the Cell-Membrane Permeable IMPase Inhibitors: Potentiation with Lithium | AID 1457, 2008 | actives 0.35% (n = 210,000) | Potency, µM (highest dose often 59.4 µM), without a hit: at the top dose activity, negative = IMPase inhibition, actives largely listed as inhibitors | CHO-M1 cells, IP1 TR-FRET (IP-One), carbachol + lithium;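 also: IP1 builds up when IMPase is blocked and the TR-FRET signal falls; potency is read from the fitted curve at half-maximal effect; plate controls were basal vehicle for no effect and high inhibitor control for full effect; nearly all actives have a fitted effect of over 50% in size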
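IP1 accumulation measured by competitive TR-FRET in lysed CHO-M1 cells after 30 min compound exposure at 37C, with a small lithium addition to potentiate weak responses. Hill-equation AC50 from ratio and donor-channel data.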
IMPase inh: qHTS Assay for Identifying the Cell-Membrane Permeable IMPase Inhibitors | CHO-M1 cells, IP1 accumulation, HTRF TR-FRET ratio | inhibition (IP1 accumulation), % at 46.1 µM | Inositol monophosphatase 1 (Rattus norvegicus), P97697 | AID 901, 2007 | 120,000 tested, under 10 active; active = well fitted curve in the direction sought with a large enough effect in the signal ratio, not every such curve was filed as active; inconclusive = small, poorly fitted or top-dose-only effect, or a change in a side signal; inactive = no such curve, though single readings can be large or run the other way; the % refers to the signal ratio;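 also: cells stimulated with carbachol in lithium chloride buffer; plate controls were DMSO basal wells for no effect and reference inhibitor wells for full effect; higher means more IMPase inhibition seen as more IP1 and lower FRET ratio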
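Seeded CHO-M1 cells were dosed with compound at up to 46 uM, stimulated with carbachol for 30 min, then lysed in IP-One detection reagents. Higher IP1 lowers the TR-FRET signal.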
ALDH1A1 inh: qHTS Assay for Inhibitors of Aldehyde Dehydrogenase 1 (ALDH1A1); Purified ALDH1A1, NADH fluorescence, propionaldehyde substrate; AID 1030, 2008; actives 7.3% (n = 220,000); Potency, µM (highest dose often 75.3 µM), without a hit: top-dose activity, negative = inhibition, actives largely listed as inhibitors; active = well fitted inhibition curve with a large enough effect, not every such curve was filed as active; inconclusive = small, poorly fitted or top-dose-only effect, or another doubt; inactive = no such curve, though single readings can be large or run the other way;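 also: potency is read from the fitted curve at half-maximal effect; plate controls were no enzyme wells and a reference inhibitor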
NPSR antag: qHTS Assay for Antagonists of the Neuropeptide S Receptor: cAMP Signal Transduction | Q6W5P4 | CHO-NPSR cells, cAMP TR-FRET, antagonist mode | Potency, µM (doses to about 38.3 µM), without a hit: top-dose activity change, negative = inhibition, usual class: inhibitors | actives 1% (n = 220,000) | AID 1461, 2008; also: potency is read from the fitted curve at half-maximal effect; nearly all actives have a fitted effect of over 50% in size
Target sequence (Q6W5P4 whole entry, looked up): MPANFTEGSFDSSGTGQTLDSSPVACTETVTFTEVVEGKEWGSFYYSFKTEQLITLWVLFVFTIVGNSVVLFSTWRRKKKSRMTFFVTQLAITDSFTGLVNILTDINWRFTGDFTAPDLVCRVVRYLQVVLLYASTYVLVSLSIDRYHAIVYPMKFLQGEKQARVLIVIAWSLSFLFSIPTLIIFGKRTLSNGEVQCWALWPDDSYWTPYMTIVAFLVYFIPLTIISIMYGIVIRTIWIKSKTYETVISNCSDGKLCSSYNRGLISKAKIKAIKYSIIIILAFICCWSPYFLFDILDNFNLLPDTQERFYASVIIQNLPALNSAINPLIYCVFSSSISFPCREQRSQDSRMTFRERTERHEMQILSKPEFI
PNC inhibitor: High Content Assay for Compounds that inhibit the Assembly of the Perinucleolar Compartment | AID 2417, 2010 | activity change (PNC), negative = inhibition, % at 10 µM | actives 3.1% (n = 140,000) | PC3M PTB-GFP, PNC prevalence imaging, 16 h; stronger effect = lower value;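 active = readout at or below -70, meaning at least 70% loss of cells showing the perinucleolar compartment, a nuclear body marking cancer cells; inconclusive = readout between -30 and a set limit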;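 also: plate controls were DMSO wells for no effect and camptothecin positive control wells for full effect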
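PC3M cells stably expressing PTB-GFP, 750–1000 cells/well, treated 16 h at 37 °C with compound (23 nl of library stock), in duplicate. After paraformaldehyde fixation and Hoechst stain, imaged at 20x; PNC prevalence scored by image analysis.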
Active calls of the source: *; ? = inconclusive; / = no result given; [ ] = dose if it differs, or a comment. Hits are enriched below; roughly 11% of the tested compounds scored in any of these assays. Unless noted, calls follow the shape of the dose curve; as a rule, active = well fitted curve in the direction sought with a large enough effect; inconclusive = small, poorly fitted or top-dose-only effect, or another doubt; inactive = no such curve, though single readings can be large; an effect the other way counts as inactive or inconclusive. Unless noted, % is scaled to controls: 0 for no effect and ±100 for the full control effect.

SMILES | HPGD inh | IMPase Li cell | IMPase inh | ALDH1A1 inh | NPSR antag | PNC inhibitor
O=C(NCc1ccccc1)C1=C[C@H](c2ccc(Br)cc2)C[C@H](OCc2ccc(CO)cc2)O1 | / | 14% | / | ? | 52% | /
COc1ccc2[nH]c(=O)c(CNc3cccc(C)c3)cc2c1 | / | / | ? | ? | -7%[46.1 µM] | 14
Clc1ccc(Cn2ncc3c(NCc4ccccc4)ncnc32)c(Cl)c1 | 20µM* | 12% | / | ? | -20% | -3
COc1ccccc1NC(=O)Nc1ccc2[nH]c(=O)[nH]c2c1 | / | 2% | / | 1% | 5% | /
COc1ccc(/C=C/C(=O)OCC(=O)NCC2CCCO2)cc1 (stereo not drawn) | -22% | 1% | / | ? | 11% | -82*
CN1CCN(CC2(O)CCN(S(=O)(=O)c3ccc(Cl)cc3)CC2)CC1 | / | -2% | / | 11% | 3% | /
Cc1ccccc1-c1nsc(SCC(=O)c2ccc(Cl)cc2)n1 | -21% | -3% | ? | -9% | -20% | 4
CC1(C)OC(=O)C(=NNc2ccc(Cl)cc2)C(=O)O1 | -27% | 19%[38.3 µM] | 6 | 3.2µM* | -11%[46.1 µM] | 5
CCN1CCN(C(=O)c2ccc3c(c2)S(=O)(=O)c2ccccc2C3=O)CC1 | / | -13% | / | 7.9µM* | 23% | /
CCNc1ncc2nc(-c3ccc(Cl)cc3)c(=O)n(Cc3ccc(F)cc3)c2n1 | / | 2µM* | / | ? | / | /
O=C(CN1C(=O)C(=O)c2ccccc21)NC1CCCCC1 | -6% | 11% | 4 | 0.89µM* | -5%[46.1 µM] | 35
Nc1nc(Sc2ccc(C(F)(F)F)cc2[N+](=O)[O-])n[nH]1 | -8% | 25%[38.3 µM] | 0 | 11% | 4%[46.1 µM] | 12
O=C(CCCCCNc1nc(=S)[nH]c2ccccc12)NCCC1=CCCCC1 | / | 8% | / | 2% | -48% | /
COc1cc([N+](=O)[O-])ccc1NC(=O)CSc1nccn1C | / | 8% | / | ? | 4% | /
COc1ccc(N=NC2=C(O)CC(C)(C)CC2=O)c(OC)c1 | -13% | 0% | 10 | 0.28µM* | -7%[46.1 µM] | 11
Cc1cc(C)c(S(=O)(=O)Nc2ccc(O)cc2)c(C)c1 | -7% | -7%[38.3 µM] | 13 | 1% | -6%[46.1 µM] | ?
O=C(CNC(=S)NC(=O)C1CCCCC1)c1ccccc1 | -3% | ? | / | 2% | -39% | -21
CCOC(=O)N1CCN(C(=O)COc2cccc3c2CCN(Cc2ccccc2C)C3=O)CC1 | 1% | 15% | / | 25µM* | -16% | ?
c1ccc(Cc2nnc3sc(-c4cccs4)nn23)cc1 | 8.9µM* | 19%[38.3 µM] | -1 | 2.8µM* | -2%[46.1 µM] | -26
CCn1ccc2cc(OC)ccc2c1=S | -15% | 11µM* | ? | -3% | 4%[46.1 µM] | 17
Cc1ccc(S(=O)(=O)/N=C(\CCl)N2CCOCC2)cc1 | -17% | -1% | / | 28µM* | -18% | 24
N#CCc1ccc(NS(=O)(=O)c2ccc(N3CCCC3=O)cc2)cc1 | -5% | 1% | -4 | 14µM* | 4% | 1
CCc1cc(-c2n[nH]c(=S)n2-c2cccc(C)c2)cs1 | ? | 30%[38.3 µM] | 2 | ? | ? | -21
CCOCCc1nnc(NC(=O)C(C)Oc2ccccc2)s1 (stereo not drawn) | / | 6% | / | 4% | 6% | /
Cc1ccc(C)c(NC(=O)Cn2nc(C)c3ccccc3c2=O)c1 | -6% | 24%[38.3 µM] | 3 | 17% | -1%[46.1 µM] | ?
SMILES | HPGD inh | IMPase Li cell | IMPase inh | ALDH1A1 inh | NPSR antag | PNC inhibitor
CCCc1cc(=O)[nH]c(SCC(=O)Nc2ccc(C)cc2)n1 | / | -4% | / | 12% | -2% | /
COc1ccc(C(C)=O)cc1CSc1nncn1C | / | 4% | / | -4% | 15% | /
CCOC(=O)C1CCCN(C(=O)CCc2ccccc2)C1 (stereo not drawn) | / | / | 6 | ? | 18%[46.1 µM] | 5
CC(C)=CCC/C(C)=C/CO/N=C1/C[C@@H](O)[C@@H](O)[C@@H]2[C@H]3C(=O)N(c4ccc(F)cc4F)C(=O)[C@@H]3CC[C@@H]12 | / | / | / | -4%[13.5 µM] | / | /
Nn1c(Cc2cccc3ccccc23)nnc1SCc1ccc(Cl)c(Cl)c1 | 2.8µM* | 7% | / | ? | 7% | ?
Fc1cccc(-c2csc(-c3ccno3)n2)c1 | / | / | / | 22µM* | -8% | /
CCN(CC)S(=O)(=O)c1ccc(NC(=S)NC(=O)C(C)C)cc1 | -16% | 7% | / | 28µM* | -8% | 0
CCOc1ccc(C(=O)OCn2nnc3ccccc3c2=O)cc1OC | 0% | 2%[38.3 µM] | -2 | -2% | -26%[7.67 µM] | ?
Cc1cc(=O)oc2cc(OCC(=O)OCc3nnc(-c4ccccc4)o3)ccc12 | ? | -2% | -5 | ? | -6%[46.1 µM] | -86*
COc1ccc(CC(=O)N2CCOCC2)cc1 | -14% | -2% | -2 | 1% | -8%[46.1 µM] | -28
COc1ccccc1-n1c(SCC(=O)Nc2ccc(F)cc2)nc2c(c1=O)SCC2 | -16% | 0% | 14 | 11µM* | -3% | 25
Cc1nc(-c2ccc(S(=O)(=O)Nc3ccc(Br)cc3Cl)s2)cs1 | / | / | / | / | -40% | /
COc1ccc(-c2nnc3sc(-c4cccs4)nn23)cc1OC | ? | -1%[38.3 µM] | 0 | 8% | -17%[46.1 µM] | 14
O=C(Nc1nc2nccc(-c3ccccc3)n2n1)c1ccc(F)cc1 | -27% | 10µM* | / | 2% | -5% | ?
C=CCn1c(-c2sc3nc(C)cc(C)c3c2N)n[nH]c1=S | / | / | / | / | 17% | /
Cn1c(=O)c(-c2cc(F)cc(F)c2)nc2cnc(Oc3cccc(Cl)c3)nc21 | -30% | -1% | / | ? | / | /
COc1ccc(OC)c(C2=NOC(C(=O)NCC3CCCO3)C2)c1 (stereo not drawn) | ? | 2%[38.3 µM] | 4 | ? | 12%[46.1 µM] | -5
O=C1c2sc3nc4n(c(=O)c3c2CCC1Br)CCCCC4 (stereo not drawn) | 13µM* | -2%[38.3 µM] | -5 | 8.9µM* | -10%[46.1 µM] | 2
